High-throughput results from PubChem.
Most compounds without a hit are left out; they make up all but 4.1% or so of the library.
AmpC inh detg: blocks E. coli AmpC beta-lactamase in detergent assay. actives 0.041% (n = 370,000). P00811. Potency, µM (doses to about 114 µM), inactives show at the highest dose activity change, negative = inhibition, hits mostly inhibitors. AmpC hydrolysis of nitrocefin, absorbance 480 nm, 0.01% Triton;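 also: 0% = no-compound wells and -100% = no-enzyme wells; nearly all actives have a fitted effect of over 25% in size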
Target sequence (P00811 whole entry, looked up): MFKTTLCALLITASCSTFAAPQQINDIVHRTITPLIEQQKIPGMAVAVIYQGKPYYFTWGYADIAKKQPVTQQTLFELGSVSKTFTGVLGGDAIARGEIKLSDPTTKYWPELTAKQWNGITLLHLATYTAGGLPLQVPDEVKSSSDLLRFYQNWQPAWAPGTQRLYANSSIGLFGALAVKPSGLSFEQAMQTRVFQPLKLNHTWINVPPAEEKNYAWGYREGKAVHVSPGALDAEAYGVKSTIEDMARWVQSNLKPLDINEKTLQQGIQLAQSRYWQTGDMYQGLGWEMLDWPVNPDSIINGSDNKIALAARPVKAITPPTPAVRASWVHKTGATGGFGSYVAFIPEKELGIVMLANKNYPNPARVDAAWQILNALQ
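AmpC (5.3 nM in the dispensed reagent) in 20 mM phosphate pH 7.0 with 0.01% (detergent screen) or 0.0001% Triton X-100 was preincubated with compounds for 15 min at room temperature. Nitrocefin was then added from an 800 uM solution, and hydrolysis was followed at 480 nm.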
AMA1 RON2 block: inhibitors of Plasmodium falciparum AMA1-RON2 interaction. actives 0.2% (n = 360,000). Potency, µM (highest dose often 58.2 µM), inactives show at the highest dose activity change, negative = inhibition, hits mostly inhibitors. AID 720542. AlphaScreen AMA1-biotinylated RON2 peptide binding;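 also: 0% = vehicle wells and -100% = peptide control; nearly all actives have a fitted effect of over 45% in size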
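AMA1 (3D7) with his tag at 25 nM final met compounds first, then biotinylated RON2 peptide at 25 nM; detection used donor plus acceptor beads, 10 µg/mL apiece, read by AlphaScreen after 30 min at room temperature.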
AmpC no deterg: blocks E. coli AmpC beta-lactamase in detergent-free assay; P00811; actives 0.52% (n = 330,000); AID 485341; Potency, µM (series often up to 57.1 µM), inactives show at the top dose activity change, negative = inhibition, usual class: inhibitors; AmpC nitrocefin hydrolysis, absorbance 480 nm, 0.0001% Triton;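 also: plate controls were no compound for no effect and no enzyme for full effect; nearly all actives have a fitted effect of over 20% in size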
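20 mM phosphate pH 7.0 + 0.01% (detergent screen) or 0.0001% Triton X-100; 5.3 nM AmpC reagent; cpd preinc 15 min RT; nitrocefin (800 uM stock) to start; A480 q20 s × 4 min; Activity was normalised to no-enzyme and no-compound control wells.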
Sm TGR inh: blocks Schistosoma mansoni thioredoxin glutathione reductase | Q962Y6 | purified TGR, DTNB reduction, TNB absorbance 405 nm | Potency, µM (titrated, usually from 114 µM), for inactives: at the highest dose activity change, negative = inhibition, usual class: inhibitors | actives 3% (n = 360,000) | AID 485364; also: nearly all actives have a fitted effect of over 60% in size
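TGR 20 nM + NADPH 100 uM (dispensed conc.), cpd preinc 15 min RT; start with NADPH (500 uM addition) then DTNB (15 mM addition). Kinetic TNB absorbance, 405 nm filter. Four-parameter Hill fit across titration.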
FMDV inh: antivirals against foot and mouth disease virus. Potency, µM (top dose mostly 57.9 µM), for the others: top-dose activity change, negative = inhibition, hits mostly inhibitors. actives 1.2% (n = 410,000). FMDV antiviral cell-based qHTS; calls by dose curve; tested in HEK293T cells; also: read-out not given here; nearly all actives have a fitted effect of over 45% in size
* hit, by the source's call; ? = inconclusive; · = no result given; [ ] = dose if it differs, or a comment. Unless noted, calls follow the shape of the dose curve; as a rule, active = well fitted curve in the direction sought with a large enough effect; inconclusive = small, poorly fitted or top-dose-only effect, or another doubt; inactive = no such curve, though single readings can be large; an effect the other way counts as inactive or inconclusive. Unless noted, % is scaled to controls: 0 for no effect and ±100 for the full control effect; potency is read from the fitted curve at half-maximal effect.

SMILES	AmpC inh detg	AMA1 RON2 block	AmpC no deterg	Sm TGR inh	FMDV inh
CCc1ccc(NC(=O)CSc2ccc3nc(-c4ccc(OC)cc4)cn3n2)cc1	1%	·	·	9%	39%
Cc1[nH]c(=O)[nH]c(=O)c1/C=N/NC(=O)[C@H](C)N	5%	91%	-5%	50µM*	-14%
O=C(/C=C/c1ccco1)NC(=S)Nc1ccccc1N1CCOCC1	1%	39%	-26%	32µM*	?
C=CCc1ccccc1OCC(O)CN1CCN(CCN2C(=O)c3cccc4cccc(c34)C2=O)CC1 (stereo not given)	-9%	?	185%	-1%	28µM*
CN(C)CCCN(C(=O)CCOc1ccccc1)c1nc2c(F)cccc2s1	-11%	-10%	-39%	0.4µM*	-13%
O=C(c1ccc(Br)o1)N1CCN(c2ccc3nnc(-c4ccc(F)cc4)n3n2)CC1	?	-9%	0.56µM*	-2%	-17%
CCc1ccc(-c2nc(CSCC(=O)NCc3ccco3)c(C)o2)cc1	-3%	15%	27%	28µM*	-30%
COc1ccc(CN2C(=O)NC(=O)/C(=C/c3ccoc3)C2=O)cc1	-5%	-16%	10µM*	?	?
CCc1ccc(N2C(=O)NC(=O)/C(=C\C=C\c3ccco3)C2=O)cc1	2%	-9%	?	11µM*	25µM*
COC(=O)c1ccc2c(c1)C(C)(C)C(/C=C/c1ccccc1O)=[N+]2C	6%	?	-37%	50µM*	7.9µM*
O=C(COc1ccc(F)cc1)Nc1ccc(OCc2cc(=O)n3ccsc3n2)cc1	-3%	·	·	-6%	-4%
Cc1ccc(C(=O)O)cc1-c1ccc(C=C2C(=O)c3ccccc3C2=O)o1	4%	-25%	-26%	45µM*	-9%
O=C(COc1ccccc1)NCc1ccc2c(c1)CCN2C(=O)c1ccc(Cl)cc1	1%	·	·	-3%	0%
CC(=Nc1ccccc1O)c1sc2ccccc2c1O	-5%	65%	7.1µM*	0%	9%
COC(=O)c1c(NC(=O)C(C)(C)C)sc2c1C(C(=O)OC)CC2 (stereo not given)	0%	3%	105%	32µM*	-23%
COCCn1c(CNC(=O)c2cccc(N(C)C)c2)nc2cccnc21	-3%	·	·	5%	20%
CCc1ccccc1NC(=O)c1cc2c(Cl)nc3ccccc3c2s1	18%	·	·	0%	0%
O=C(c1cc(-c2ccco2)nn1-c1cccc(Cl)c1)N1CCCCC1	3%	-9%	?	7.1µM*	-2%
CC(C)(C)C1CCC2(CC1)Nc1cccc3cccc(c13)N2	?	-7%	13µM*	45%	-27%
CCCC(=O)Nc1ccc(C2C(=O)c3ccccc3C2=O)cc1	-8%	5%	0%	-13%	10µM*
Cc1ccc(Cl)cc1-n1c(CCC(=O)O)ccc1-c1cccs1	1%	·	·	40µM*	-14%
O=c1c2c3c(sc2[nH]c(=S)n1Cc1ccco1)CCC3	3%	109%	20µM*	14µM*	1%
COCCN1C(=O)C(CC(=O)Nc2ccc(C(C)=O)cc2)SC1=Nc1ccccc1 (stereo not given)	-17%	-1%	70%	-23%	?
CCC(CC)C1C(C#N)=C(N)Oc2n[nH]c(-c3ccccc3)c21 (stereo not given)	-6%	-3%	-32%	-7%	·
Cc1ccc(-c2n[nH]c(=S)n2/N=C/c2ccc(C)o2)cc1	2%	15%[2.32 µM]	-20%	-4%	-15%
SMILES	AmpC inh detg	AMA1 RON2 block	AmpC no deterg	Sm TGR inh	FMDV inh
CCOc1ccc(NC(=O)CC2C(=O)OCCN2CC)cc1 (stereo not given)	-2%	·	·	11µM*	15%
O=C(Nc1nc2ccccc2[nH]1)c1cc(F)cc(F)c1	2%	85%	-3%	6%	18%
O=C/C=C/c1coc2ccc3ccccc3c2c1=O	-3%	-8%	-3%	0%	15%
Cc1cc(Cl)ccc1OCC(=O)N1CCOc2ccc(CN3C[C@@H](C)O[C@@H](C)C3)cc2C1	·	·	·	·	-20%
C#CCOCCOCCOCCNc1nc(N2CCN(C(=O)CCCCCCCCCCNC(=O)[C@H]([C@@H](C)CC)n3cc(CCCCCN)nn3)CC2)nc(N2CCN(C(=O)CCCCCCCCCCNC(=O)[C@H](CCCCN)n3cc(CCCC(=O)O)nn3)CC2)n1	21%	-12%	344%	-4%	?
COc1ccc(Cn2c(=O)c3oc4ccccc4c3n(CC(=O)Nc3cc(C)cc(C)c3)c2=O)cc1	-2%	·	·	-10%	-9%
COC(=O)c1cc(NC(=O)c2nn(C)c3c2COc2ccccc2-3)cc(C(=O)OC)c1	-2%	·	·	2%	-15%
O=C(CCc1ccccc1)NC(=S)Nc1ccccc1Br	-8%	58%	-7%[2.29 µM]	?	8%
Cn1nnc(NC(=S)NC(=O)/C=C/c2ccco2)n1	3%	6%	-34%	3.2µM*	-20%
NC(=O)C1CCN(C2=C(NS(=O)(=O)c3ccccc3)C(=O)c3ccccc3C2=O)CC1	2%	-6%	-9%	-17%	?
Cc1sc2ncn(CC(=O)Nc3ccc(C(F)(F)F)cc3)c(=O)c2c1S(=O)(=O)N1CCN(C)CC1	-4%	·	·	-3%	-10%
COc1ccc(CCNc2oc(/C=C/c3cc(OC)c(OC)c(OC)c3)nc2C#N)cc1OC	-3%	·	·	0%	-18%
O=C(NC1CC(=O)N(c2ccccc2)C1)c1cc2ccccc2o1 (stereo not given)	2%	·	·	8%	-24%
CC(=O)Nc1ccc(S(=O)(=O)N2CCN=C2SCc2cccc(C)c2)cc1	-13%	-1%	14%	0%	?
COC(=O)c1ccc(CSc2nc(C)nc3sc(C)c(C)c23)o1	-8%	-4%	-8%	100µM*	-16%
COc1ccccc1-c1nc(S(=O)(=O)c2ccccc2)c(N2CCCCC2)o1	-6%	-15%	-15%	0.79µM*	9%
CC1CCCN(S(=O)(=O)c2ccc(NC(=O)Cc3ccc(S(=O)(=O)N4CCOCC4)s3)cc2)C1 (stereo not given)	?	-8%	-24%	-13%	-21%
C/C(=N\NC(=O)c1cc2ccccc2cc1O)c1ccccn1	-2%	60%	-52%	-7%	?
CCn1cc(CN(C)C(=O)CSc2nc(-c3ccco3)cc(C(F)(F)F)n2)c(C)n1	·	5%	·	·	20µM*
COc1cccc(-n2cc(C(=O)Oc3ccc(F)cc3)c3ccccc3c2=O)c1	-4%	·	·	10%	-24%
